Screening data (PubChem BioAssay)
An excerpt weighted towards active compounds, which were near 10% of everything screened.
KinaseGlo FLuc – blocks Kinase-Glo luciferase, a counter-screen artifact; Q27757; Kinase-Glo luciferase, ATP luminescence, 8 min; Potency, µM (doses to about 38.3 µM), for inactives: at the top dose activity change, negative = inhibition, actives largely listed as inhibitors; actives 0.28% (n = 200,000); AID 1379; active = well fitted inhibition curve with a large enough effect; inconclusive = small, poorly fitted or top-dose-only effect; note: potency is the fitted concentration of half-maximal effect; nearly all actives have a fitted effect of over 60% in size
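Luminescence was the read-out, taken after 8-minute incubation at ambient temperature. Luciferase turned over luciferin with 10 uM ATP in imidazole pH 7.2 buffer containing KCl, MgCl2, Tween 20 and BSA.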
IMPase inh – membrane-permeable compound that blocks inositol monophosphatase. 120,000 tested, under 10 active. CHO-M1 cells, IP1 accumulation, HTRF TR-FRET ratio. inhibition (IP1 accumulation), % at 46.1 µM. P97697; active = well fitted curve in the direction sought with a large enough effect in the signal ratio, not every such curve was filed as active; inconclusive = small, poorly fitted or top-dose-only effect, or a change in a side signal; inactive = no such curve, though single readings can be large or run the other way; the % refers to the signal ratio;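 note: cells stimulated with carbachol in lithium chloride buffer; plate controls were DMSO basal wells for no effect and reference inhibitor wells for full effect; higher means more IMPase inhibition seen as more IP1 and lower FRET ratio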
Target sequence (P97697 whole entry, looked up): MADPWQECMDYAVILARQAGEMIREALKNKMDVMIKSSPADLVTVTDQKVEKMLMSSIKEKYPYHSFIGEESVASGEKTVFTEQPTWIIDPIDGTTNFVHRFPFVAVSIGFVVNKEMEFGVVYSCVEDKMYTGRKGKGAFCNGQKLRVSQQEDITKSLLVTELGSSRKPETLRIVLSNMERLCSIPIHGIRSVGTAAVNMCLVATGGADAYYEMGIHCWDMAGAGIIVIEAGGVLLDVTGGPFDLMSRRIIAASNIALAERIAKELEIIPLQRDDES
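In this qHTS, compounds (final up to 46 uM) act on CHO-M1 cells that are then activated through the M1 receptor with carbachol, in pH 7.4 buffer containing 50 mM LiCl, for 30 min. IP1 accumulation is quantified by the IP-One immunoassay.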
PNC inhibitor – blocks assembly of the perinucleolar compartment; activity change (PNC), negative = inhibition, % at 10 µM; AID 2417; actives 3.1% (n = 140,000); PC3M PTB-GFP, PNC prevalence imaging, 16 h; active compounds read low;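 active = readout at or below -70, meaning at least 70% loss of cells showing the perinucleolar compartment, a nuclear body marking cancer cells; inconclusive = readout between -30 and a set limit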;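 note: plate controls were DMSO wells for no effect and camptothecin positive control wells for full effect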
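Read-out is percentage of cells bearing a perinucleolar compartment, from automated 20x imaging of fixed, Hoechst-stained PC3M PTB-GFP cells. Cells were seeded 4 h, then exposed 16 h to compound (23 nl of library stock) in duplicate plates.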
ALDH1A1 inh – blocks purified human ALDH1A1 activity; Purified ALDH1A1, NADH fluorescence, propionaldehyde substrate; actives 7.3% (n = 220,000); Potency, µM (series often up to 75.3 µM), for inactives: at the highest dose activity, negative = inhibition, actives largely listed as inhibitors; P00352;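 note: potency is the fitted concentration of half-maximal effect; plate controls were no enzyme wells and a reference inhibitor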
Target sequence (P00352 whole entry, looked up): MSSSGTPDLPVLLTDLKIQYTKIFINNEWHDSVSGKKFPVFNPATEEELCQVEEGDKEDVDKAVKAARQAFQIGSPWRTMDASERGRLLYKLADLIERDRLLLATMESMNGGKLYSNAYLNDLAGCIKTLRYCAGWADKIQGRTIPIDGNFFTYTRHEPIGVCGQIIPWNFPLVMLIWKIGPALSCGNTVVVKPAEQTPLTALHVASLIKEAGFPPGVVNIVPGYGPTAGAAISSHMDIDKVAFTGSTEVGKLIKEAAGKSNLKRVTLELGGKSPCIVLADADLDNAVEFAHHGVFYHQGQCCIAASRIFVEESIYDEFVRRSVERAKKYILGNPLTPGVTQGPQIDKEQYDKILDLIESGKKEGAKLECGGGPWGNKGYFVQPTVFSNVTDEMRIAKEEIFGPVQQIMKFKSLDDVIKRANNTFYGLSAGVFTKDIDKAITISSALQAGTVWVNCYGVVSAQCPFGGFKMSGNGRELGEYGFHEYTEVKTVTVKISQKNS
HPGD block – HPGD (human) dehydrogenase inhibition | Potency, µM, for the others: at the highest dose activity change, negative = inhibition, actives largely listed as inhibitors | purified HPGD, NADH fluorescence kinetic, PGE2 substrate | actives 4.3% (n = 150,000); note: potency is the fitted concentration of half-maximal effect
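20 nM HPGD preincubated 15 min at room temperature with compound in 50 mM Tris-HCl pH 8, 0.01% Tween 20. Started with 1 mM NAD+ and 30 uM prostaglandin E2; NADH fluorescence (360/450 nm) read 5 times over 30-s intervals, last minus first.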
LMNA splice mod – modulators of lamin A splicing; HeLa LMNA splicing GFP/RFP minigene ratio, 48 h; Potency, µM (titrated, usually from 46.1 µM), for inactives: at the top dose ratio change, negative = inhibition, usual class: inhibitors; actives 0.01% (n = 200,000); AID 1487; active = well fitted inhibition curve with a large enough effect in the signal ratio, with a control signal flat, not every such curve was filed as active; inconclusive = small, poorly fitted or top-dose-only effect, or effect the other way, or a change in a side signal; the % refers to the signal ratio; note: potency is the fitted concentration of half-maximal effect
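S3 HeLa cells stably expressing lamin A-EGFP splicing minigene plus DsRed2, 600 cells/well, 48 h compound exposure at 37C. Laser-scanning cytometry; analysed as GFP (500-530 nm)/RFP (575-640 nm) total intensity ratio; 0.5% DMSO vehicle.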
* marks the source's active call; other numbers are inactive results; ? = inconclusive; · = not tested or not shown; [ ] = another dose, or the depositor's remark. Unless noted, calls come from the whole dose curve; as a rule, active = well fitted inhibition curve with a large enough effect (not every such curve was filed as active); inconclusive = small, poorly fitted or top-dose-only effect, or another doubt; inactive = no such curve, though single readings can be large or run the other way. Unless noted, % is set by controls: 0 for no effect and ±100 for the full control effect.

SMILES | KinaseGlo FLuc | IMPase inh | PNC inhibitor | ALDH1A1 inh | HPGD block | LMNA splice mod
Cc1cccc(C)c1NC(=O)CCCCCNS(=O)(=O)c1ccccc1 | -7% | · | · | ? | · | 4%[46 µM]
Cc1oc(-c2ccccc2Cl)nc1CSc1nc2ncccc2[nH]1 | · | · | · | · | · | -9%[46 µM]
CC(C)(C)N1C(=O)c2ccc(C(=O)NCc3ccco3)cc2C1=O | -3% | 10 | -25 | 8.9µM* | -14% | 10%
CNc1ccc(Br)cc(C(=O)/C=C/c2ccc(OC)cc2)c1=O | -7% | · | -109* | 28µM* | -25% | 2%
O=C(COC(=O)CCSc1ccc(Cl)cc1)NCc1ccccc1Cl | 0% | · | -10 | -14% | -18% | 4%
O=C(Oc1coc(CSc2ncccn2)cc1=O)c1cccc([N+](=O)[O-])c1 | 3% | · | · | 1.8µM* | · | ·
COc1ccc(NC(=S)N/C(=N/CS(=O)(=O)c2ccccc2)c2ccccc2)cc1 | 1% | 8 | ? | 1% | -4% | -2%
C#CCOc1ccc(Br)cc1/C=N/O | -1% | 3 | 30 | 0% | 14µM* | 18%
COc1cccc(-n2nnc3c(=O)n(Cc4cccc(F)c4)cnc32)c1 | -1% | -4 | -3 | 4% | 14µM* | 20%
Cc1cc(O)c(C(c2ccccc2)N2CCN(c3ccccc3)CC2)c(=O)n1Cc1ccco1 (stereo not given) | · | · | · | · | · | -10%[46 µM]
CCCc1c(C)c2cccc(C)c2[nH]c1=O | -1% | 5 | -19 | -2% | -10% | -6%
O=c1c2ccccc2sn1-c1nccs1 | -12% | · | · | 13µM* | · | ?
COC(=O)CSc1nnc(C)n1-c1cccc(OC)c1 | 0% | 0 | -96* | 7% | -19% | -1%
CCn1cnc2c(cnn2-c2ccccc2)c1=O | -5% | -12 | ? | -12% | -18% | ?
CC(O)/C=C/c1cccc[n+]1C (stereo not given) | -4% | ? | ? | 25µM* | -11% | 18%
C=C(C)Cn1c(SCC(=O)Nc2cccc(Cl)c2)nc2sc3c(c2c1=O)CCCC3 | · | -18 | · | · | · | ·
O=C(/C=C/c1ccco1)NCC1(c2ccccc2)CCCC1 | -1% | · | -109* | ? | -10% | -7%
Cc1cc(=O)[nH]c(SCC(=O)Nc2nnc(CC(C)C)s2)n1 | 2% | 10 | 2 | -4% | 32µM* | -12%
Nc1ccc(N2CCCCC2)cc1N1CCCCC1 | -6% | 0 | -4 | 4µM* | -1% | ?
O=C(O)CS(=O)CC(=O)Nc1cccc(C(F)(F)F)c1 (stereo not given) | 5% | · | · | 1.8µM* | · | ·
C=CCn1c(SCC(=O)NCCCC)nc2scc(-c3ccco3)c2c1=O | -1% | 12[0.0738 µM] | 31 | 20µM* | -22% | -7%
COc1ccc(C)cc1NC(=O)Cn1c(=O)ccc2cc(S(=O)(=O)N3CCC(C)CC3)ccc21 | · | · | · | · | · | 15%[46 µM]
O=C(Nc1nc(-c2ccccn2)cs1)c1ccco1 | -3% | · | · | 35µM* | · | ?
COc1ccccc1OCCCCOc1ccccc1F | 8% | 3 | 102 | 5% | -14% | 9%
O=C(O)CC(C(=O)O)c1cn(Cc2ccccc2)c2ccccc12 (stereo not given) | -1% | 3 | 13 | 11µM* | -11% | 0%
SMILES | KinaseGlo FLuc | IMPase inh | PNC inhibitor | ALDH1A1 inh | HPGD block | LMNA splice mod
N#CCCn1c(=O)c(-c2ccccc2)nc2cnc(N3CCOCC3)nc21 | · | · | · | ? | · | -2%
Cc1c(CCOC(=O)C23CC4CC(CC(C4)C2)C3)sc[n+]1CC#N | · | · | · | 13µM* | · | ·
Cc1onc(-c2ccccc2Cl)c1C(=O)NC(=S)Nc1ccccc1F | 1% | · | · | 3.2µM* | · | ·
CCOC(=O)C1=C(c2ccccc2)NC(=S)NC1c1ccc(C)c([N+](=O)[O-])c1 (stereo not given) | -4% | · | 3 | 0.25µM* | -18% | -26%
O=S(=O)(Cc1ccccc1)N1CCN(Cc2ccc3c(c2)OCO3)CC1 | 2% | 12 | 24 | 10% | 0% | ?
COc1cccc(-c2noc(C3CCCN(C(=O)Cc4ccccc4)C3)n2)c1 (stereo not given) | 0% | -3 | -16 | 13µM* | -1% | -12%
O=C(O)c1cccc(Cn2cc(Cl)cn2)c1 | 11% | -5 | 12 | 5% | 1% | 4%
CC(=O)Nc1ccc(NC(=O)Cn2c(CC(=O)N3CCCC3)nc3ccccc32)cc1 | -2% | 2 | 18 | 3% | 1% | 0%
COCCn1c(C)cc(O)c(C(c2ccccc2Cl)N2CCN(c3ccccc3)CC2)c1=O (stereo not given) | · | · | · | · | · | -1%[46 µM]
COc1ccc(-c2[nH]nc3nc(-c4cc(Br)ccc4OC)cc(C(=O)O)c23)cc1 | · | · | · | · | · | -13%[46 µM]
CC1CC(=O)C(C2c3ccccc3CCN2C(=O)CCl)C(=O)C1 (stereo not given) | 4% | · | -3 | -7% | -6% | 11%
CC(C)n1cc(/C=C2\NC(=O)N(c3cccc(Cl)c3)C2=O)c2ccccc21 | -2% | -4 | 55 | ? | -19% | -27%
O=C(N/N=C/c1cccc(O)c1)c1ccc(COc2ccccc2Br)cc1 | -4% | · | -124* | -15% | ? | ?
Cc1cccc(C)c1NC(=S)NC(=O)c1ccc(Br)o1 | 5% | · | · | ? | · | -17%[46 µM]
COc1ccc(-c2nc(C)sc2CC(=O)O)cc1 | -1% | 0 | -100* | 4% | -17% | 4%
CC(C)C(NC(=O)C(Cc1ccc(O)cc1)NC(=O)C(NC(=O)C(F)(F)F)C(C)C)C(=O)O (stereo not given) | 1% | · | · | 2% | -13% | -4%
CC(C)NC(=O)NC(=O)COC(=O)c1ccccc1F | · | -11 | -115* | 10% | · | 0%
COc1ccc(CNc2cc(-c3ccccc3C)ncn2)c(OC)c1 | · | · | · | -13% | · | ?
O=C1C2C3C=CC(C4CC34)C2C(=O)N1Cc1ccco1 (stereo not given) | 0% | · | 84 | 22µM* | -1% | 8%
CC12C(=O)N(Cc3ccco3)C(=O)C1C1c3ccccc3C2c2ccccc21 (stereo not given) | 2% | 2 | -6 | 16µM* | -21% | -4%
COc1ccc(C(=O)NNC2=CC(=O)CC(C)(C)C2)cc1 | -3% | · | -8 | -3% | 0% | -7%
O=C(CSc1nccc(=O)[nH]1)Nc1ccc(F)c(Cl)c1 | 0% | 3 | ? | ? | -25% | -1%
